In PubChem BioAssay (NCI):
About 83,000 compounds went through this panel and 20% of them were active in at least one assay; those are over-represented in the sample as a whole.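 Step 1: grow cells in 96-well plates. Step 2: add test compound at a single concentration. Step 3: incubate 48 h. Step 4: record percent growth.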 Activity calls are given as the source filed them. Rule for the calls: active = growth percent below 10; inactive = the rest.

test system: MDA-MB-468 breast; assay: NCI-60 one-dose screen, 48 h (100 = growth as untreated, 0 = no growth, -100 = all killed); settings: 10 µM unless noted

| SMILES | growth |
| --- | --- |
| O=C(Nc1ccccc1)Nc1ncnc2c1ncn2-c1ccccc1 | 74.3% (inactive) |
| O=C(CCCCCCCCC(=O)N/N=C\c1cc(Cl)ccc1O)N/N=C\c1cc(Cl)ccc1O | -16% (active) |
| CCC1CCc2nc3sc(C(=O)Nc4ccccc4F)c(N)c3cc2C1 (stereo not given) | 25% (inactive) |
| COc1cc(-c2ccc3ncnc(NCc4ccccc4)c3c2)cnc1OC | 15.8% (inactive) |
| COc1ccc(Sc2[nH]c(C=O)c3ccccc23)cc1 | 9.32% (active) |
| NCCOc1ncccc1/C=C1\C2C=CC=CC2C2C=CC(F)=CC12 (stereo not given) | -7.18% (active) |
| CCN(CC)c1nc(SCC(=O)Nc2nc3ccc(C)cc3s2)nc(-c2ccccc2)c1C#N | 86.7% (inactive) |
| CCOC(=O)c1c(Nc2ccccc2)nn2c(-c3ccc(Cl)cc3)ccnc12 | 65.1% (inactive) |
| Nc1c(C(=O)Nc2cccc3ccccc23)sc2nc3c(cc12)CCCC3 | 35% (inactive) |
| CC1CCCCN1CCCNC(=O)c1ccc2c(c1)sc1nc(-c3ccc(F)cc3)cn12 (stereo not given) | 96.3% (inactive) |
| CC/C=C\C[C@H](F)C/C=C1/C(=O)C=C[C@@H]1C/C=C\CCCC(=O)OC | 17.9% (inactive) |
| O=C(CSc1nnc(-c2ccc(Cl)cc2)n1-c1ccccc1)Nc1ccc(F)cc1 | 91.8% (inactive) |
| O=C(CCCCN1CCOCC1)Nc1ccc(Cn2nnc3c2C(=O)c2nnn(Cc4ccc(NC(=O)CCCCN5CCOCC5)cc4)c2C3=O)cc1 | -76.9% (active) |
| CC(C)(C)CC(C)(C)c1ccc(OCCOCC[N+](C)(C)Cc2ccccc2)cc1 | -81.8% (active) |
| COc1ccc(C(c2cc(OC)c(OC)c(OC)c2)N2CCCCC2)cc1 (stereo not given) | 9.32% (active) |
| COc1cccc(CNC(=O)c2cccc(C3CC(=O)c4c(cc(OC)c(OC)c4OC)O3)c2)c1 (stereo not given) | 20.5% (inactive) |
| Cc1cc2nc3ccc(N=Nc4ccc(N(C)C)cc4)cc3n(-c3ccccc3)c-2cc1=N | -89.4% (active) |
| CC[C@]12C=CCN3CC[C@@]4(c5cc(NC(=O)CCC(=O)O[C@H]6CC[C@H]7[C@@H]8CC[C@H]9CC(=O)CC[C@]9(C)[C@H]8CC[C@]67C)c(OC)cc5N(C)[C@H]4[C@@](O)(C(=O)OC)[C@@H]1OC(C)=O)[C@@H]32 | 73% (inactive) |
| O=C1/C(=C/N2N=C(c3ccc4ccccc4c3)CC2c2ccccc2O)SC(=S)N1c1cccnc1 (stereo not given) | 7.52% (active) |
| Cc1[nH]c2ccc(F)cc2c1CCNC(=O)C1CCN(C(=O)c2ccccc2)CC1 | 87.7% [25 µM] (inactive) |

| SMILES | growth |
| --- | --- |
| Cc1cc2nc3c4cc(C=O)ccc4n(CCN(C)C)c3nc2cc1C | -5.88% (active) |
| COc1cc(OC)c(C2C(Cl)C(=O)N2Nc2ncnc3ccccc23)cc1OC (stereo not given) | 92.5% (inactive) |
| NC(=O)SCC(=O)Nc1ccccc1-c1ccccc1 | 99.9% (inactive) |
| COc1ccc(-c2ccc(-c3ccc(C(=N)N)cn3)o2)cc1Cl | -9.43% (active) |
| CCOc1ccc(Nc2nc3c(s2)C(=O)c2ccccc2C3=O)cc1 | 68.8% (inactive) |
| CCCCCCCCCCNC(=O)CI | -40.5% (active) |
| Cc1ccc(NC(=O)C(Cl)Cl)cc1 | 90.9% (inactive) |
| Nc1nc2c(ncn2C2OC3COP(=O)(O)OC4C(COP(=O)(O)OC2C3O)OC(n2cnc3c(N)ncnc32)C4O)c(=O)[nH]1 (stereo not given) | 116% (inactive) |
| Nc1c(C(=O)Nc2ccc(Cl)cc2)cc(-c2nc3ccccc3s2)c(=O)n1NS(=O)(=O)c1ccc(Cl)cc1 | 110% (inactive) |
| COc1ccc(C(=O)N2c3ccccc3Sc3ccccc32)c(C(F)(F)F)c1 | 29.7% (inactive) |
| CC(=O)/C(=C/c1cccc(Cl)c1)C(=O)c1ccccc1 | 99.2% (inactive) |
| O=S(=O)(c1ccccc1)N1CCCN(c2nc(-c3ccccc3)nc3nc(-c4ccccc4)oc23)CC1 | 116% (inactive) |
| CCOC(=O)C(=Cc1cccc(Cl)c1)C(=O)OCC | 37.9% (inactive) |
| COc1ccc(/C=C2\CN(Cc3cn(CCCNc4ccnc5cc(Cl)ccc45)nn3)C/C(=C\c3ccc(OC)c(OC)c3)C2=O)cc1OC | -11.1% (active) |
| CCc1ccccc1C(=O)N(CC)CC | 116% (inactive) |
| O=C(NC1CC(F)C1)c1cc2cccnc2n1-c1ccc(Cl)c(Cl)c1 (stereo not given) | 101% (inactive) |
| CC(=O)Oc1ccc(Cl)cc1CN(C(C)=O)C1CCCCC1 | 101% (inactive) |
| CN1C(=O)c2cc(Cl)nc3c(NC(=O)c4cccc(Cl)c4)c(Cl)c(NC(=O)c4cccc(Cl)c4)c1c23 | -19.6% (active) |
| CC(C)CSc1nc(N)nc2c1ncn2C1OC(CO)C(O)C1O (stereo not given) | 96.5% (inactive) |
| CC(=O)CS(C)(=O)=O | 109% (inactive) |
